Consider 19 compounds from PubChem BioAssay.

A short description of experiment [1]: antimalarial activity against Dd2 strain (AID 2302;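 active means growth inhibition above 50% at the single 2 µM test dose, taken to imply half-maximal potency below 2 µM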;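 further: 0% = DMSO untreated growth and 100% = chloroquine plus artemisinin killed control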). As to conditions: P. falciparum Dd2 in RBCs, LDH growth readout, 72 h; at 2 µM; hits give high values.
The nature of experiment [2]: HepG2 cytotoxicity, primary screen, cytotoxicity control for P. falciparum antimalarial project, cell-based, ATP luminescence (AID 2303;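 active means inhibition above 50%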;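 further: 0% = DMSO wells and 100% = digitonin-killed cells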). To be noted: HepG2 viability, 24-48 h, at 10 µM, hits give high values.
Experiment [3] addresses L-lactate dehydrogenase (Plasmodium falciparum (isolate CDC / Honduras)) (UniProt Q27743). Nature of the experiment: PfLDH activity inhibition – cell lysate, 3D7 strain, counter-screen for P. falciparum growth inhibition project (AID 2304).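 Further: 0% = vehicle and 100% = reference inhibitor.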 As to conditions: P. falciparum 3D7 crude extract, LDH APAD/NBT absorbance; at 2 µM; hits give high values. On the technique in general: The purpose of a counterscreen is to sort out artefacts and off-target activity.

A short description of experiment [4]: inhibition of 3D7 malaria parasite growth – strain 3D7 (AID 2306).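 Further: 0% = DMSO wells and 100% = chloroquine plus artemisinin control wells.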 As to conditions: P. falciparum 3D7 erythrocytic growth, LDH absorbance, 72 h; at 2 µM; hits give high values.
The target of experiment [5] is Calcium-dependent protein kinase 1 (Plasmodium falciparum (isolate 3D7)) (UniProt P62344). Nature of the experiment: PfCDPK1 kinase inhibitors, biochemical, TCAMS library (AID 1159585; cut-off not given, nearly all actives have IC50 up to about 0.98 µM;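 further: inhibitors leave more ATP so luminescence rises with inhibition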). As to conditions: recombinant PfCDPK1, Kinase-Glo ATP depletion luminescence.
The target of experiment [6] is Plasmodium falciparum protein kinase 6 (PK6, PF3D7_1337100) (UniProt Q8IDW1). Briefly: PfPK6 kinase inhibitors, biochemical, TCAMS library (AID 1159586). As to conditions: recombinant PfPK6, Kinase-Glo ATP depletion luminescence. A general note: Kinase-Glo reads ATP consumption through a luciferase reaction.
In experiment [7] the target is Protein kinase 7 (PK7), Plasmodium falciparum 3D7 (PF3D7_0213400) (UniProt Q7YTF7). Nature of the experiment: inhibition of Plasmodium PK7 catalytic activity – biochemical, TCAMS antimalarial set, Kinase-Glo luminescence (AID 1159587). To be noted: recombinant PfPK7, Kinase-Glo ATP depletion luminescence.
The target of experiment [8] is Calcium-dependent protein kinase 4 (Plasmodium falciparum (isolate 3D7)) (UniProt Q8IBS5). Briefly: PfCDPK4 kinase inhibitors, biochemical, TCAMS library (AID 1159588; cut-off not given, nearly all actives have IC50 up to about 0.91 µM). To be noted: recombinant PfCDPK4, Kinase-Glo ATP depletion luminescence.

Molecules are shown by their SMILES. Values joined by “and” are separate entries in the source; they are usually repeats but may differ in a detail not shown here. Identical values can stand only once. Unmarked numbers belong to inactive results. For some assays here: Entries with a potency or affinity are not part of this list. Active and inactive are the calls of the source. Unless noted, how the calls were made is not given here.

Protein kinase 7 (PK7), Plasmodium falciparum 3D7 (PF3D7_0213400), sequence (Q7YTF7 1-343): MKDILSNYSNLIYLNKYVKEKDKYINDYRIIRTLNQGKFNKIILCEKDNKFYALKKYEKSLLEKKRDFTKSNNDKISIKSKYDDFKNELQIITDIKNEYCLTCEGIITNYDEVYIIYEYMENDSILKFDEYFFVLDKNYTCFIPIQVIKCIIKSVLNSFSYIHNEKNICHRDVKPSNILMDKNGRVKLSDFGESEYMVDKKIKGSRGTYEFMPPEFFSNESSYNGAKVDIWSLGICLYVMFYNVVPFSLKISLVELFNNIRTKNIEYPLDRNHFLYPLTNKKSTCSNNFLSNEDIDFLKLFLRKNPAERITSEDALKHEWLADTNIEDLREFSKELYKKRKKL
Calcium-dependent protein kinase 1 (Plasmodium falciparum (isolate 3D7)), sequence (P62344 whole entry, looked up): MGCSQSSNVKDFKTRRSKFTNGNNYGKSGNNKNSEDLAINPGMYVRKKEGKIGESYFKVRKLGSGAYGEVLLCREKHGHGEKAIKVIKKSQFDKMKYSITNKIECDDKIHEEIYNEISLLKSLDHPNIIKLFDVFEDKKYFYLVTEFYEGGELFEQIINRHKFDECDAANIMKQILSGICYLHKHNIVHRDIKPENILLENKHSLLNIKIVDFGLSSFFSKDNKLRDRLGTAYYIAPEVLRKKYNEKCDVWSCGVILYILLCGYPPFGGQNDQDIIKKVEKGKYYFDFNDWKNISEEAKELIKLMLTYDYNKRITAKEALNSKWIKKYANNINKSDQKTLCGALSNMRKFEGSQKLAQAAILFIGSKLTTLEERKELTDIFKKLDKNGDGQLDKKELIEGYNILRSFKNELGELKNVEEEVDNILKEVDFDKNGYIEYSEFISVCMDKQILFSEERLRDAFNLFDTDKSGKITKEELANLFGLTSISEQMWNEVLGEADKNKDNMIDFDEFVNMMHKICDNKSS
Calcium-dependent protein kinase 4 (Plasmodium falciparum (isolate 3D7)), sequence (Q8IBS5 whole entry, looked up): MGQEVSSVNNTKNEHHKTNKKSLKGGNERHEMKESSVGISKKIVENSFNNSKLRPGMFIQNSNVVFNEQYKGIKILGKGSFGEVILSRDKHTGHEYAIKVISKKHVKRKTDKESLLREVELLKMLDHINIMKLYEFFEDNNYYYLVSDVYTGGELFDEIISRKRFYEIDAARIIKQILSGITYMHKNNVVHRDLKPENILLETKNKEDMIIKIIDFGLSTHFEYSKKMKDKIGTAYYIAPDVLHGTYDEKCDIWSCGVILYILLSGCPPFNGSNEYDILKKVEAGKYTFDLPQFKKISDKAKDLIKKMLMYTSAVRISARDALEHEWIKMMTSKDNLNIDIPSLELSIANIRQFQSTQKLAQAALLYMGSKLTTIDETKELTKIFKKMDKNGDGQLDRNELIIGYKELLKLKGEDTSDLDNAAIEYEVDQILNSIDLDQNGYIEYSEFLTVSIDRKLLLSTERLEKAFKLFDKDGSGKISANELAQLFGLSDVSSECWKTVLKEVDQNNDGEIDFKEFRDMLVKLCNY
Plasmodium falciparum protein kinase 6 (PK6, PF3D7_1337100), sequence (Q8IDW1 1-305): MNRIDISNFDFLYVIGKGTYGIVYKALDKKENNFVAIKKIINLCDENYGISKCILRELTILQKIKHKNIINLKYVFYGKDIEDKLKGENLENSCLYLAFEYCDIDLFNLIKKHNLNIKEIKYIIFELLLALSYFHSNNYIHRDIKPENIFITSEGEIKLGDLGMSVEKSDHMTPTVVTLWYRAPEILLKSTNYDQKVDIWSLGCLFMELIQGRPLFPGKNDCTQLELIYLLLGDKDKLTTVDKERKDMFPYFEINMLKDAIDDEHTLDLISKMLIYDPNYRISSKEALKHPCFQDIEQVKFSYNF
L-lactate dehydrogenase (Plasmodium falciparum (isolate CDC / Honduras)), sequence (Q27743 whole entry, looked up): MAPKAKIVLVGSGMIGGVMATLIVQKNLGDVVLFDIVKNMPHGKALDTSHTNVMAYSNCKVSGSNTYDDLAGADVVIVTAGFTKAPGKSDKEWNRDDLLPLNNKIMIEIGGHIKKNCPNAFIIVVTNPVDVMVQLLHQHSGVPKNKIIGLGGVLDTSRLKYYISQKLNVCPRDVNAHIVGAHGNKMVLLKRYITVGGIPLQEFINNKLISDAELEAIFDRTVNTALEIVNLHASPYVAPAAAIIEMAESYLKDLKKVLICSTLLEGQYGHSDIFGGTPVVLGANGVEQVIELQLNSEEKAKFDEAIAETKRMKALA

Take `N#Cc1cccc(NC(=O)Nc2ccc(-c3cccc(-c4nc5ccc(F)cc5[nH]4)c3)cc2)c1`: the growth inhibition in experiment [1] is 100% (active); in experiment [4] it was 102% (active). Moreover, the figures for the inhibition in experiment [2] and in experiment [3] were 64% (active) and 4%, respectively. Also, the result in experiment [5], in experiment [6], in experiment [7] and in experiment [8] was inactive.

As to `CC(C)C1CCc2nc(N)nc(N)c2C1` (configuration not stated), the figures for the growth inhibition in experiment [1] and in experiment [4] were -2% and 95% (active), respectively. Also, the inhibition in experiment [2] was 70% (active); in experiment [3], -5%. Besides, the outcome in experiment [5], in experiment [6], in experiment [7] and in experiment [8] was inactive.

Regarding `NC(=O)COc1cccc2c1CCN(CCN1CCC(NC(=O)c3ccc(-c4ccc(Cl)cc4)cc3)CC1)C2`, the growth inhibition in experiment [1] was 6%; in experiment [4], 92% (active). For the same compound, the inhibition was 44% in experiment [2] and -1% in experiment [3]. Further, the outcome in experiment [5], in experiment [6], in experiment [7] and in experiment [8] was inactive.

Take `COc1c(C2CCN(CCCCNC(=O)c3noc(-c4ccc(C#N)cc4)n3)CC2)ccc2c1CCCC2`: the growth inhibition was -2% in experiment [1] and 99% (active) in experiment [4]. For the same compound, the inhibition in experiment [2] is 32%; in experiment [3], -1%. For the same compound, the result in experiment [5], in experiment [6], in experiment [7] and in experiment [8] was inactive.

Turning to `O=S(=O)(NCCN1CCCC1)c1cccc(-c2ccccc2CNC2Cc3ccccc3C2)c1`, the growth inhibition is 76% (active) in experiment [1] and 99% (active) in experiment [4]. For the same compound, the inhibition in experiment [2] is 35%; in experiment [3], -3%. In addition, the result in experiment [5], in experiment [6], in experiment [7] and in experiment [8] was inactive.

For `CC(C)CNCc1cccc(-c2ccc(CNC3CCN(Cc4ccccc4)CC3)cc2)c1`, the values for the growth inhibition in experiment [1] and in experiment [4] were 99% (active) and 100% (active), respectively. For the same compound, the inhibition in experiment [2] was 44%; in experiment [3] it was 3%. Moreover, the result in experiment [5], in experiment [6], in experiment [7] and in experiment [8] was inactive.

For the compound `CC(C)(C)OC(=O)N(Cc1cc(-n2nnnc2C(F)(F)F)ccc1O)[C@H]1CCCN(C(=O)OC(C)(C)C)[C@H]1c1ccccc1`, the growth inhibition was 66% (active) in experiment [1] and 98% (active) in experiment [4]. The results for the inhibition in experiment [2] and in experiment [3] were 14% and -5%, respectively. Moreover, the result in experiment [5], in experiment [6], in experiment [7] and in experiment [8] was inactive.

Consider `Cc1cc(NCCC(=O)NCCc2ccccc2)nc(NCCc2ccc(F)cc2)n1`, for which the growth inhibition was 7% in experiment [1] and 92% (active) in experiment [4]. The inhibition in experiment [2] is 0%; in experiment [3], -1%. Also, the result in experiment [5], in experiment [6], in experiment [7] and in experiment [8] was inactive.

For `O=C1C(c2ccccc2)=C(Nc2cc(Cl)cc(Cl)c2)c2ccccc21`, the growth inhibition was 94% (active) in experiment [1] and 96% (active) in experiment [4]. Moreover, the inhibition in experiment [2] is -4%; in experiment [3], -3%. Besides, the outcome in experiment [5], in experiment [6], in experiment [7] and in experiment [8] was inactive.

On to `Cn1nccc1C(=O)NCCNCc1ccc(-c2ccc(-c3nc4ccc(C(F)(F)F)cc4[nH]3)cc2)cc1`, for which the growth inhibition in experiment [1] is 99% (active); in experiment [4] it was 100% (active). Also, the values for the inhibition in experiment [2] and in experiment [3] were 35% and -2%, respectively. Further, the outcome in experiment [5], in experiment [6], in experiment [7] and in experiment [8] was inactive.

As to `CCC(CC(NCCCCNC(=O)c1ccc(NC(=O)c2ccc(Cl)cc2)cc1)c1ccccc1)c1ccccc1OC` (configuration not stated), the growth inhibition is 76% (active) and 56% (active) in experiment [1]; 100% (active) and 89% (active) in experiment [4]. Moreover, the inhibition in experiment [2] was 23% and 10%; in experiment [3], -1% and 1%. The result in experiment [5], in experiment [6], in experiment [7] and in experiment [8] was inactive.

For the compound `Cc1[nH]c(C)c(-c2ccc(Oc3ccc(OC(F)(F)F)cc3)cc2)c(=O)c1Br`, the growth inhibition was 95% (active) and 97% (active) in experiment [1]; 96% (active) in experiment [4]. Also, the inhibition in experiment [2] is -4% and -1%; in experiment [3], 1% and 2%. The result in experiment [5], in experiment [6], in experiment [7] and in experiment [8] was inactive.

`Cn1ccnc1S(=O)(=O)CCNCc1ccc(-c2ccc3ncnc(Nc4ccc(OCc5cccc(F)c5)c(Cl)c4)c3c2)o1`: the growth inhibition was 94% (active) in experiment [1] and 101% (active) in experiment [4]. Further, the inhibition is -2% in experiment [2] and -3% in experiment [3]. The outcome in experiment [5], in experiment [6], in experiment [7] and in experiment [8] was inactive.

For the compound `Cc1nc2ccccc2c(=O)n1NCc1ccc(Cl)c(Cl)c1`, the results for the growth inhibition in experiment [1] and in experiment [4] were 92% (active) and 96% (active), respectively. Also, the inhibition in experiment [2] is 12%; in experiment [3], 0%. In addition, the outcome in experiment [5], in experiment [6], in experiment [7] and in experiment [8] was inactive.

On to `CN1CCC(NCc2cccc(-c3cccc(-c4nc5ccc(C(F)(F)F)cc5[nH]4)c3)c2)CC1`, for which the growth inhibition in experiment [1] and in experiment [4] was 101% (active) each time. In addition, the inhibition in experiment [2] was 35%; in experiment [3], -1%. The result in experiment [5], in experiment [6], in experiment [7] and in experiment [8] was inactive.

In the case of `c1ccc(Oc2cccc(Nc3ccnc4ccccc34)c2)cc1`, the growth inhibition in experiment [1] is 14%; in experiment [4] it was 95% (active). For the same compound, the inhibition in experiment [2] is 48%; in experiment [3], 6%. Moreover, the result in experiment [5], in experiment [6], in experiment [7] and in experiment [8] was inactive.

With `COc1cccc(CNC(=O)c2cnc(N3CCN(c4ccncc4)CC3)c(Cl)c2)c1`, the values for the growth inhibition in experiment [1] and in experiment [4] were 12% and 89% (active), respectively. The inhibition is 25% in experiment [2] and 5% in experiment [3]. Moreover, the result in experiment [5], in experiment [6], in experiment [7] and in experiment [8] was inactive.

Take `C=C[C@H]1CN(CCCCCCC)CC[C@H]1CCN(C)c1ccnc2ccc(OC)cc12`: the growth inhibition in experiment [1] is 93% (active); in experiment [4] it was 97% (active). Further, the inhibition in experiment [2] was 22%; in experiment [3], -1%. The result in experiment [5], in experiment [6], in experiment [7] and in experiment [8] was inactive.

Consider `CCNc1cc(C(=O)N[C@@H](Cc2ccc(F)c(F)c2)[C@H](O)CNCc2cccc(OC)c2)cc(N2CCCCS2(=O)=O)c1`, for which the growth inhibition in experiment [1] is 85% (active); in experiment [4] it was 99% (active). The inhibition is 4% in experiment [2] and -7% in experiment [3]. Besides, the result in experiment [5], in experiment [6], in experiment [7] and in experiment [8] was inactive.

As a reminder, the inhibition is the change of the read-out against control, counted positive when it falls.
